Source: the supplement of paper PMC12632987
Over roughly 4,500 sequences, “median log2 fold change of GCK-ALFA target abundance (FLAG IP / Myc IP barcode read proportion)” has its median near 0.078; the lowest 2% begin near -0.6. This is one part of a sample in which the lowest values are shown more often than they occur.

B1: GBRAP_184_5064 (protein)
chain: KIYEETIEVTNLEEAKEKMKELKEKIKNFKGDLIVHLKLPEFNKEIVKAILDELAEIKKAGYAKNITLGIDADTTEEEVDFLISTADEKGINVVVALREE
B2: GBRAP_160_4178 (protein)
chain: SEKIEEAEEEIEEIFEEAYEMMKGQTAEERAAIVDVAFGEIILYLEEKGLLTDETEAKIDEIRDETVSYILANPDLTDEELRELLEEAAEEIIEALRENS
B3: GBRAP_160_4175 (protein)
chain: SEKLEEAEKKIKEIFEEAYKMMEGESAEERAAIVAVAFGEIILYLEEKGLLTDETEAKIDEIEDEAVEYILENPDLTEEELRELLEESAEKIIKALKENS
B4: GBRAP_52_6269 (protein)
chain: MKELAEKLAKEFIETSLNGTEEEVKEFAKKLVETESQELIELMLEIVVEMAKSLNAEELEKLLDAFLILEDELEEAGKDTLPAEDAAAELAKLYMEKLKE
B5: GBRAP_52_5996 (protein)
chain: AEARIRALAEELVAAVLAGDEERVRAILRRIAAELSDEEIVETVRLATRLLARDPRATLEDLARFIDIVEEVLEEEGKSDRLIADVLGAIAEAIAEVEAE
B6: GBRAP_52_5997 (protein)
chain: REERIEALARELVEATLAGDDERVRALLRRIAAELSDEEIVETVRLATRLLERDPRATLEDLANFIDLVEDVLEEEGKSDELIARVLGAIAEAIYEAELE
B7: GBRAP_39_5719 (protein)
chain: EEEEEAENIFSYYEAVGAKKMYERGISLDELFAELYARARELAADDPELAAALDELRALAEAAGDEAKLAAAGLMSRLVEGEPREEILADAEKLIAYLKS
B8: GBRAP_128_3452 (protein)
chain: STEEKVKKAEELMNKIIESSDEEVPALAAELVDLIGESDDESAKAIAEVIIKKIPELSEEKLEILADVFVARRPELTPEKQEVLNEIAVAIGEEILEKEE
B9: GBRAP_125_2964 (protein)
chain: SEEEDLEALATLAKALGFDEDDVEEAVRLARKFGFKNTLIALFLAEGYDEVADLVEKLTEEEAKEVLKRLAEEIKKNPELTPEEVVKLAKELFEEVIAKK
B10: GBRAP_160_4000 (protein)
chain: MEEIEELKEEIEEIIDETIAAMEGLTPEERLTLVRGMVGEIIQLVEDSPAVSDEAEDEIAELGDELVEEVEANRDAPLEVWRELLERFLEEIKKILDKEE
B11: GBRAP_11_2888 (protein)
chain: KKEKLKELAELARKIAELIEKLLEEGTDNEELLKEIEKLLKELEKLTKEYADKGSQKLTEIAKELFKKALEDPENRKEYLEELLAAVRVLEGDYLLEYEE
B12: GBRAP_128_3538 (protein)
chain: SLEEVKKRAREVMEKIKNSSVEEAYEITKEFLEELKSLSLEEVEAAIEVLEELLPELSAEKLEAIADAMREMRPTLSPEKQRLVADLQVEALNEAEEKEE
B13: GBRAP_35_5578 (protein)
chain: EDKEMLLETVRDLAEATIEAIKEGDLDLAIALLEALLRTAELAVEELANDAEALEEIAALLERVIAAIKEHLADDPRVQALLARLEALLARTKALLAAVK
B14: GBRAP_184_5199 (protein)
chain: KVLEIEVTVSNLEEAKKKMEEILAKAKEEKADLLLILDLKTSTKEIIETIMNALGKIKKEGYAPNVLVELEGDLSDENIDLAFKLADEAGVSLVIALPEE
B15: GBRAP_11_2855 (protein)
chain: KKEKLKEIAELAKKAIELLKELLKKGVDDKELQKKIKELLEKLLELVKKYLDEASVKLAKEALESFKKSLEDPENKEKYINESLAFLEVLLGDVLLEIDE
B16: GBRAP_139_3755 (protein)
chain: SKTEEAIKEIVELVKDPNATLEEIEEKVKEIAKELDEESIKKVLKAAAEAAKSLSVERIEELEERFIKILKEEGRSEDVIDFLEGEFNEAAALSAYREEL
B17: GBRAP_196_5419 (protein)
chain: SLVQEARKINEEAEKRLKATDKEVTVVVSTGDLERHREAVEKAIDYAKEHPDELVLLVFMDDLETALEAARYAKELAEKEGVDLVVEVASRELEEHPDEE
B18: GBRAP_14_3875 (protein)
chain: MEEIKKIIDDMVAEIVAFVKEVSPEIAPEVEKRLNEIREKTLARIEETGDPLAAFDAMEEEMIAAMEEITADLPEEDRTAILAELRVRLAEARYRIDEVL
B19: GBRAP_150_3934 (protein)
chain: DLEELLLLAESVADLLDLALNEGIDRLKALKRAQELLKDLIKEADEELKEIAKKAQELIKKAIKLEEEGGEEKEIKKLLKKAQELAKELAKELEKKIEEE

Each binder was assayed against GABARAP, O95166 (assay: median log2 fold change of GCK-ALFA target abundance (FLAG IP / Myc IP barcode read proportion) (log2 ratio); each designed protein is fused to an ALFA-tag nanobody in HEK293 cells to bring the named protein to FLAG-tagged glucokinase (GCK); Myc marks an untargeted standard; higher = target protein stabilised (more abundant)). Conditions: target protein: 3xFLAG-MCP-GCK-ALFA reporter; HEK293 landing pad (RPLP).
Outline: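 An ALFA-nanobody-fused binder library was recombined into HEK293 landing-pad cells and induced with 2 μg mL^−1 doxycycline. Cells were transfected with a plasmid expressing a FLAG-tagged target and a Myc-tagged standard. After 48 h, lysates underwent anti-FLAG and anti-Myc immunoprecipitation, and circular RNA barcodes were reverse transcribed, amplified and sequenced. Target abundance is the per-binder median log2 ratio of FLAG to Myc barcode read proportions. Barcodes needed ≥10^−7 proportion in both replicates, binders ≥3 barcodes per replicate, and a 10^−6 pseudocount was added; the two replicates were pooled.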

Chain of GABARAP, O95166 (O95166 whole entry, the tested form may be a part): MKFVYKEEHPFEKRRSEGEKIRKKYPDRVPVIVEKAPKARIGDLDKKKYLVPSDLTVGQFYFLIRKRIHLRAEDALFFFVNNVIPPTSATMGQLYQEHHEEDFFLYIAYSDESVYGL

| Binder | median log2 fold change |
| --- | --- |
| B1 | 0.127 |
| B2 | -0.598 |
| B3 | -0.178 |
| B4 | 0.267 |
| B5 | -0.179 |
| B6 | -0.74 |
| B7 | 0.194 |
| B8 | 0.274 |
| B9 | -0.94 |
| B10 | -0.0825 |
| B11 | -0.0328 |
| B12 | 0.273 |
| B13 | -0.85 |
| B14 | -0.0295 |
| B15 | 0.193 |
| B16 | 0.234 |
| B17 | 0.0489 |
| B18 | 0.256 |
| B19 | 0.0862 |
